Structures are written as SMILES. Records with an inconclusive call do not appear. A call without a number means that no potency is given here. Calls of active or inactive are those of the source. Calls come from the whole dose curve; as a rule, active = well fitted inhibition curve with a large enough effect; inconclusive = small, poorly fitted or top-dose-only effect; inactive = no such curve, though single readings can be large or run the other way.

The experiment concerns the target Retinaldehyde dehydrogenase 3 (Homo sapiens) (UniProt P47895). Description: qHTS for Inhibitors of the Aldehyde Dehydrogenase Family (ALDH1A3) Primary screen (AID 2061315). Conditions: ALDH inhibition qHTS; series mostly up to 56 µM. A general note: qHTS replaces the single test concentration by a dilution series.
`CC(=O)O[C@H]1CC2C(COC(=O)CC(C)C)=CO[C@@H](OC(=O)CC(C)C)C2[C@]12CO2` (stereo partly specified): the Potency entry was “inactive”. With `C=C1CCC2C(C)(C(=O)OC)CCCC2(C)C1CCC(C)CC(=O)O` (stereo unspecified) the entry was “inactive”; with `O=C1C[C@@]2(C(=O)N1)C(=O)N(Cc1ccc(Br)cc1F)C(=O)c1cccn12`, “inactive”. With `C[C@]1(CO)CN(c2cc(C(=O)Nc3ccc4c(c3)-c3c(c(C(N)=O)nn3-c3ccc(F)cc3)CC4)c(Cl)cn2)C[C@@]1(C)CO` the entry was “inactive”; with `C=CC(C)(C)C12CC3C(=O)NC(Cc4cnc[nH]4)C(=O)N3C1Nc1ccccc12` (stereo unspecified), “inactive”; with `C[C@H]1CC[C@@]2(OC1)O[C@H]1CC3C4CC[C@H]5C[C@@H](O)CC[C@]5(C)C4CC(=O)[C@]3(C)[C@H]1[C@@H]2C` (stereo partly specified), “inactive”.

As to `C=C(C(=O)O)C1CC2=C(C)C(=O)CC2C(C)CC1O` (stereo unspecified), the Potency entry was “inactive”. With `CCc1cc(CN2CC(C(=O)O)C2)sc1-c1noc(-c2ccc(Oc3ccccc3)cc2)n1` the entry was “inactive”; with `CC(=O)O[C@H]1CC(C)(C)CC2[C@@]13[C@H](O)C[C@]1(C)[C@@]2(CCC2[C@@]4(C)CC[C@H](O[C@@H]5OC[C@H](O[C@@H]6O[C@H](CO)[C@@H](O)[C@H](O)[C@H]6O[C@@H]6OC[C@@H](O)[C@H](O)[C@H]6O)[C@H](O)[C@H]5O[C@@H]5O[C@H](CO)[C@@H](O)[C@H](O)[C@H]5O)C(C)(C)C4CC[C@]21C)O[C@@H]3O` (stereo partly specified), “inactive”; with `CC1=CC(=O)CC(C)(C)[C@@]1(O)CC[C@@H](C)O[C@@H]1O[C@H](CO)[C@@H](O)[C@H](O)[C@H]1O`, “inactive”. With `CC(C)=CCC[C@](C)(O[C@@H]1O[C@H](CO)[C@@H](O)[C@H](O)[C@H]1O)[C@H]1CC[C@]2(C)[C@@H]1[C@H](O)CC1[C@@]3(C)CC[C@H](O)C(C)(C)C3[C@@H](O[C@@H]3O[C@H](CO)[C@@H](O)[C@H](O)[C@H]3O)C[C@]12C` (stereo partly specified) the entry was “inactive”.

These data come from PubChem BioAssay (NCATS).
